Our source for the binding signal values is PMC7819943, “Rice protein-binding microarrays: a tool to detect cis-acting elements near promoter regions in rice”.

In all, about 68,000 sequences were measured (“fluorescence intensity (a.u.)”: median about 9,100, highest 2% from about 16,000 on). The list comes from a sample in which the highest values are over-represented; it also holds similar and randomly drawn sequences.

The target in this test is OsWRKY34 (Oryza sativa, UniProt Q0JBA9 1-250). As to the kind of experiment: protein-binding microarray (RPBM); PBS, 2% BSA, 51.3 ng/ul salmon testes DNA, 50 uM zinc acetate, 200 nM TF, 25 C, 1 h; high values mean tight binding. The following applies: protein: recombinant; tags: N-terminal polyhistidine and DsRed monomer fusion (pET32a); label: CyDye5-dUTP incorporated in the synthesized complementary strand; 3' TTTTT single-stranded linker to array surface; dsDNA, one strand shown. Summed up: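 Transcription factors were made in E. coli BL21-CodonPlus as N-terminal fusions to a polyhistidine tag and DsRed, then purified on Ni–NTA. After primer extension with Cy5-dUTP and blocking with 2% BSA, a custom Agilent array was exposed for 1 h at 25 °C to 200 nM protein in PBS, 2% BSA, salmon testes DNA and 50 µM zinc acetate. Washed arrays were scanned on an Axon 4000B, and the binding signal is per-feature fluorescence intensity in arbitrary units.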
Sequence of OsWRKY34 (Q0JBA9 entry or part of it): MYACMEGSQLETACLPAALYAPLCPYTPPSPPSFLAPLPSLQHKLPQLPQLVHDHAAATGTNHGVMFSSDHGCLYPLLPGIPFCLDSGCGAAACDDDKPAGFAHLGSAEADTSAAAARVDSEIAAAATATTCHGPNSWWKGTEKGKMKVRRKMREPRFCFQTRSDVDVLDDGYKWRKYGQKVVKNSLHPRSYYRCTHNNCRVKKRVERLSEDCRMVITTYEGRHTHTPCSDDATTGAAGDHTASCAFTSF
With “GTTATGTTAGGTCTGGTTTTTTGGCTGTAGCAGCAGCAGTCGGAGTCACCTAGTGCAG”, the binding signal was 8510 fluorescence intensity (a.u.).

On to “TCCCTAAATGTTTGACACCGTTGACCTTTTTAAAACATTTCGGAGTCACCTAGTGCAG”, for which the binding signal is 17800 fluorescence intensity (a.u.).

In the case of “CCATTGTTTTCTTCTTGTCCTTTTAGAGATGTTGGGTACACGGAGTCACCTAGTGCAG”, the binding signal was 8240 fluorescence intensity (a.u.). Next, “AAACAGAGGTTTTTCTCCTGTACATGTGTCCCATGCCAACCGGAGTCACCTAGTGCAG”: 9880 fluorescence intensity (a.u.); “TGGATGTCGCCGTCGGCGGGGTGGTGGGATTTGGAACTGGCGGAGTCACCTAGTGCAG”: 12500 fluorescence intensity (a.u.).

“TTTTCTTTGCTTTTCGGTTTCGTTCTCCGTTTTGGTTTTTCGGAGTCACCTAGTGCAG”: the binding signal was 12400 fluorescence intensity (a.u.). As for “ATCTATGTTTTTCTGCGGGCCGGGTTGGTTTGTTTCCTACCGGAGTCACCTAGTGCAG”, the binding signal is 10300 fluorescence intensity (a.u.). “TTGTCTCACCACTGCTTCGCATCCTCCGCCGCCGCCTCACCGGAGTCACCTAGTGCAG”: the binding signal was 11000 fluorescence intensity (a.u.). With “TGTGTGAGATTTTTGCATGTTTTTGTTGTGTTTGTTCATACGGAGTCACCTAGTGCAG” the figure was 8580 fluorescence intensity (a.u.). Turning to “CTTAGGGTCGGGAAGGGGAGAGGCGGTGGCGGGCGGCTGACGGAGTCACCTAGTGCAG”, the binding signal is 13400 fluorescence intensity (a.u.). With “CGGTCAAACATGTGCTAAAAAGTCAACGGTGTCAAATATTCGGAGTCACCTAGTGCAG” the figure was 11400 fluorescence intensity (a.u.); with “GACCGAGAGCAGGCGACGGGGTGGGTGGAGGTAGTGAGAACGGAGTCACCTAGTGCAG”, 9200 fluorescence intensity (a.u.). Next, “TTAAATATTTGAGGGGTCGATATTTCTGGTATTGGTATTACGGAGTCACCTAGTGCAG”: 10500 fluorescence intensity (a.u.); “GGGTTCACCACCAAACTCGCCACCTATAAACGCTCCTCGCCGGAGTCACCTAGTGCAG”: 9030 fluorescence intensity (a.u.); “GCCAAGCCTTTTTCTTCTACTCTTTTTGGCATGGAACTCACGGAGTCACCTAGTGCAG”: 8350 fluorescence intensity (a.u.). With “TGGCATTTTTTTTTTTGGAATTGAGCACTTGTTAATGTCACGGAGTCACCTAGTGCAG” the figure was 8110 fluorescence intensity (a.u.); with “ACAACTCACTCTCTTCATTTTCCATTCTCGTGCTTTTCAACGGAGTCACCTAGTGCAG”, 16600 fluorescence intensity (a.u.). Take “TCGAGAGGTGGGGAGGGGAGGGGAGCAGAGGGCGGCATCGCGGAGTCACCTAGTGCAG”: the binding signal is 18600 fluorescence intensity (a.u.). With “GGCGCCGTCGTCTTCTTTCCCACGCCGCCGCCGCCGTCAACGGAGTCACCTAGTGCAG” the figure was 8600 fluorescence intensity (a.u.); with “TGTCACAGTGTTTTGTTTGTGTTTTTGACCTTGCTTTCCTCGGAGTCACCTAGTGCAG”, 16800 fluorescence intensity (a.u.).

Turning to “CGTTTTATTTTTGGTTGTTTTTCTGTTTGGGTTTTGATTTCGGAGTCACCTAGTGCAG”, the binding signal was 11300 fluorescence intensity (a.u.). Next, “ATGTATTGGTGTTATGCCTTCTGTTTATTTTATTTGCTCCCGGAGTCACCTAGTGCAG”: 8730 fluorescence intensity (a.u.); “ATTTGTTTGTTTTTTTAATAAATGATGTTGTTGACTTTTACGGAGTCACCTAGTGCAG”: 9030 fluorescence intensity (a.u.).
